Inconclusive results are not listed. Activity calls are given as the source filed them. How the source made its calls: active means hit-call score of the fitted dose curve at least 0.9, where 1 is the maximum; inconclusive means response in the unintended direction; inactive means score below 0.9.

Experiment [1] is described as follows: ACEA_AR_agonist_AUC_viability: ACEA Biosciences xCELLigence Real-Time Cell Analysis on Androgen Receptor Agonism for Viability (AID 2283775).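 On AC50: viability read 80 hours after compound addition.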 Put shortly: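 22Rv1 cells; impedance growth kinetics; 8-pt 1:4 dilutions from 100 uM top final, ≤0.5% DMSO; n = 2; 80 h read; AUC viability, loss-of-signal vs DMSO.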
A short description of experiment [2]: ACEA_AR_antagonist_AUC_viability: ACEA Biosciences xCELLigence Real-Time Cell Analysis on Androgen Receptor Antagonism for Viability (AID 2283776).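 Further: 22Rv1 human prostate cancer cells growing on impedance electrode plates; hits lower the growth signal relative to DMSO meaning cytotoxicity.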 Put shortly: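 Impedance read-out (RT-CES): area under growth curve at 80 h post-dose, loss of signal scored vs DMSO baseline. 22Rv1 cells; 8-pt 1:4 series, top 100 uM final, ≤0.5% DMSO; biological duplicate.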
Experiment [3] is described as follows: ACEA_ER_AUC_viability: ACEA Biosciences xCELLigence Real-Time Cell Analysis on Estrogen Receptor Agonism for Viability (AID 2283782).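 Further: hit means loss of impedance signal meaning reduced cell growth or viability.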 Put shortly: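 Continuous-exposure impedance cell analysis uses T-47D cells in charcoal-stripped serum, eight 1:4 dilutions topping at 100 uM final, biological duplicate. Area under the growth curve at 80 h is fitted against DMSO baseline.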

A short description of experiment [4]: STM_H9_NormalizedViability: Cytotoxicity Assessment at 120 hours in the Stemina devTOX quickPredict H9 human embryonic stem cell (hESC)-based Assay (AID 2283784). Put shortly:
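Viability of the cell layer was taken from live-cell protease cleavage of a fluorogenic substrate after compound exposure of undifferentiated H9 stem cells, with replenishment each 24h. Fluorescence was normalized to vehicle (0.1% DMSO).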

Another experiment deals with AR (gene 367) (UniProt P10275). Nature of the experiment: ACEA_AR_agonist_80hr: ACEA Biosciences xCELLigence Real-Time Cell Analysis on Androgen Receptor Agonism for Proliferation (AID 2283783).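 Further: hits increase impedance growth signal above DMSO baseline.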 Put shortly:
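Real-time cell-growth kinetics were recorded by electrode impedance in 22Rv1 cells exposed to test chemicals up to 100 uM final; the 80 h timepoint served as the readout, fitted upward relative to DMSO controls, in biological duplicate.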

Chain of AR (gene 367) (P10275 whole entry, looked up): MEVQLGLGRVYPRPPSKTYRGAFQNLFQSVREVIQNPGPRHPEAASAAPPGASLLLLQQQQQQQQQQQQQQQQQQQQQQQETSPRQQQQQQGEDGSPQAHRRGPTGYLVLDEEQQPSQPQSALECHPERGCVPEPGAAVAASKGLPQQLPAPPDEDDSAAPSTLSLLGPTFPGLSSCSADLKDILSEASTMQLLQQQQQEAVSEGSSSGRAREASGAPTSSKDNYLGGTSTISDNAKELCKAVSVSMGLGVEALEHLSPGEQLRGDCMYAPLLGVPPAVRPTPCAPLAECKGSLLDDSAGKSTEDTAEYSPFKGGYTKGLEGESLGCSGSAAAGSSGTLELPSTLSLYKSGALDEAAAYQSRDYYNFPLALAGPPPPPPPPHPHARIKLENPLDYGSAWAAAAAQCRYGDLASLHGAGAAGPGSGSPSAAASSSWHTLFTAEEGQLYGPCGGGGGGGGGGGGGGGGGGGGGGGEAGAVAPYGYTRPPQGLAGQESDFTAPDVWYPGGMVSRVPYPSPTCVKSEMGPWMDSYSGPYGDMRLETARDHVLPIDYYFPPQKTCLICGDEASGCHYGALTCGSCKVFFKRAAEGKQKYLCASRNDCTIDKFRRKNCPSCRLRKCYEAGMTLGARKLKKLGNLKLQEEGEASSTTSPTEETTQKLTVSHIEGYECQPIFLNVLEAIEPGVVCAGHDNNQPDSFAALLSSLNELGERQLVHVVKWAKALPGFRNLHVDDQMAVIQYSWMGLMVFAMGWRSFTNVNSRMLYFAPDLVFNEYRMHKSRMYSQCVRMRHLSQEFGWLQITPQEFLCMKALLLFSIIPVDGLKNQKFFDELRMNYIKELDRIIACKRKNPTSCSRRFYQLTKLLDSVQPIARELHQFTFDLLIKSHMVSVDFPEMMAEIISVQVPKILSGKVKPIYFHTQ

In the case of `COP(=S)(OC)SCN1C(=O)c2ccccc2C1=O`, the AC50 – broadly, the concentration at which the activity in the assay is half-maximal – in experiment [1] is 79.7 µM (active); in experiment [2], 64.7 µM (active).
As to `[As]#[In]`, the result in experiment [1] and in experiment [2] was inactive.
Consider `ClC1=C(Cl)C2(Cl)C3C(Cl)C=CC3C1(Cl)C2(Cl)Cl` (stereo not given), for which the AC50 in experiment [1] is 25 µM (active); in experiment [2], 22 µM (active); in experiment [3], 50 µM (active).
For `c1ccc2c(c1)oc1ccccc12`, the call in experiment [1] and in experiment [2] was inactive.
As to `C[N+](C)(C)CC1CO1` (stereo not given), the outcome in experiment [1], in experiment [2] and in experiment [3] was inactive. For the same compound, the AC50 in experiment [4] was 24 µM (active).
`N#CC(Br)Br`: in experiment [2], the result was inactive.
With `CCCCCCCCCCCCCN1CC(C)OC(C)C1` (stereo not given), the compound was classed as inactive in experiment [1], in experiment [2] and in experiment [4].
On to `O=C(O)C1C2CCC(O2)C1C(=O)O` (stereo not given), for which the values for the half-maximal activity concentration (AC50) in experiment [2] and in experiment [3] were 35.4 µM (active) and 21.9 µM (active), respectively.
With `ClCCOCCCl`, the outcome in experiment [1] and in experiment [3] was inactive.
With `Brc1ccc(Oc2ccccc2)cc1`, the compound was classed as inactive in experiment [1], in experiment [2], in experiment [3] and in experiment [4].
With `CC(C)(C)OOC(C)(C)CCC(C)(C)OOC(C)(C)C`, the call in experiment [2] was inactive.
As to `C1=Cc2cccc3cccc1c23`, the result in experiment [2] and in experiment [3] was inactive.
As to `O=[N+]([O-])c1ccc(Oc2ccc(Cl)cc2Cl)cc1`, the AC50 is 84.9 µM (active) in experiment [1], 31.2 µM (active) in experiment [2] and 77 µM (active) in experiment [4].
For `CC(C)(C)C(O)(CCc1ccc(Cl)cc1)Cn1cncn1` (stereo not given), the concentration at half-maximal activity (AC50) in experiment [1] was 87 µM (active); in experiment [2], 58.9 µM (active); in experiment [3] it was 69.2 µM (active); in experiment [4], 78.7 µM (active).
`CCNS(=O)(=O)C(F)(F)C(F)(F)C(F)(F)C(F)(F)C(F)(F)C(F)(F)C(F)(F)C(F)(F)F`: the result in experiment [2] was inactive. Also, the concentration at half-maximal activity (AC50) in the experiment with AR (gene 367) is 48.2 µM (active).
As to `Clc1ccccc1Cl`, the compound was classed as inactive in experiment [2] and in experiment [3].
Regarding `O=C1CCCO1`, the call in experiment [1], in experiment [2] and in experiment [4] was inactive.
On to `OCCCl`, for which the outcome in experiment [3] was inactive.
With `COc1cc(C=O)cc2c1[C@H](COC(N)=O)[C@]1(OC(C)=O)ON2C[C@H]2[C@@H]1N2C(C)=O`, the figures for the AC50 in experiment [1], in experiment [2] and in experiment [4] were 0.0199 µM (active), 0.00824 µM (active) and 0.00149 µM (active), respectively.
In the case of `CC(C)COC(=O)c1ccccc1C(=O)OCC(C)C`, the results for the AC50 in experiment [1] and in experiment [2] were 74.9 µM (active) and 74.8 µM (active), respectively. In addition, the result in experiment [3] and in experiment [4] was inactive.
As to `CS(=O)(=O)NC(=O)c1cc(Oc2ccc(C(F)(F)F)cc2Cl)ccc1[N+](=O)[O-]`, the outcome in experiment [2] and in experiment [3] was inactive.
`CCCCCCCCn1sccc1=O`: the AC50 in experiment [1] is 18.5 µM (active); in experiment [2], 18.4 µM (active); in experiment [3], 11.8 µM (active); in experiment [4] it was 47.7 µM (active).
Consider `CCN(CC)N=O`, for which the outcome in experiment [4] was inactive.
On to `Nc1ccc(Oc2ccc(N)cc2)cc1`, for which the outcome in experiment [1] and in experiment [2] was inactive. Moreover, in experiment [4], the AC50 was 75.5 µM (active).
As to `c1ccc(N=Nc2ccccc2)cc1`, the call in experiment [2] was inactive.
On to `c1ccc2c(c1)-c1cccc3cccc-2c13`, for which the concentration at half-maximal activity (AC50) in experiment [2] was 8.92 µM (active). In addition, in experiment [3], the outcome was inactive.
For `O=P(OCCCl)(OCCCl)OCCCl`, the call in experiment [3] and in experiment [4] was inactive.
With `OCCOCCO`, the call in experiment [2] was inactive.
`Clc1ccc(Cl)c(Cl)c1`: the result in experiment [2] and in experiment [4] was inactive.
`OCCCBr`: the outcome in experiment [1], in experiment [2] and in experiment [4] was inactive.
In the case of `CNC(=O)Oc1cccc2c1OC(C)(C)C2`, the result in experiment [1], in experiment [2] and in experiment [3] was inactive. Moreover, the AC50 in experiment [4] is 21.4 µM (active).

(Values after PubChem BioAssay (EPA / NIEHS).)
